# Reference: the supplement of paper PMC9135407
# Values joined by “and” are separate entries in the source; they are usually repeats but may differ in a detail not shown here. Equal entries are not always repeated. The campaign covered roughly 5,800 compounds. About 620 (11%) showed activity. Many of the other results were omitted from the sample, so actives are more common in it than they were. Values without a mark were called inactive.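 The calls were made as follows: active = score above a cut-off or among the top three wells of a plate; in these data no inactive exceeds 0.85.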
# Test system: primary human hepatic stellate cells (donor 1)
# Test: scaled lipid accumulation score (0 = DMSO-like, 1 = nortriptyline-like); higher = stronger HSC inactivation (lipid re-accumulation), active = hit call of the paper
# Conditions: 48 h
# [1] = library stock concentration: 3.33 mM
# [2] = library stock concentration: 10 mM
# [3] = library stock concentration: 1 mM
# [4] = library stock concentration: 80 uM
# [5] = library stock concentration: 400 uM
# [6] = library stock concentration: 2 mM
smiles,measurement,setting,value
C[C@]12C=CC(=O)N[C@@H]1CC[C@@H]1[C@@H]2CC[C@]2(C)[C@@H](C(=O)Nc3cc(C(F)(F)F)ccc3C(F)(F)F)CC[C@@H]12 [Dutasteride],scaled lipid accumulation score,[1],≤ 0
same,scaled lipid accumulation score,[2],0.409
Cc1cc(Nc2nc(-c3ccccc3)nc3ccccc23)n[nH]1 [GSK-3 Inhibitor XIII],scaled lipid accumulation score,[1],≤ 0
CCCCCC=CCC=CCCCCCCCC(=O)OC(COC(=O)CCCCCCCCCCCCCCC)COP(=O)(O)OCCN (stereo not given) [1-Palmitoyl-2-linoleoyl PE],scaled lipid accumulation score,[3],0.006
CCCCC/C=C\C/C=C\C/C=C\CCCCCCC(=O)OCC [Dihomo-.gamma.-Linolenic Acid ethyl ester],scaled lipid accumulation score,[3],0.019
COc1ccc2cc(CC(=O)O)ccc2c1 [6-methoxy Naphthalene Acetic Acid],scaled lipid accumulation score,[3],0.002
CC#CCC(C)[C@@H](O)/C=C/[C@@H]1[C@H]2C/C(=C/CCCC(=O)O)C[C@H]2C[C@H]1O (stereo partly drawn) [15(R)-Iloprost],scaled lipid accumulation score,[3],≤ 0
CC(C)(C(=O)NCC(F)(F)C(F)(F)F)C(=O)N[C@@H]1C(=O)Nc2ccccc2-c2ccccc21,scaled lipid accumulation score,[1],≤ 0
same,scaled lipid accumulation score,[2],≤ 0
CC(=O)Nc1c(I)cc(I)c(C(=O)O)c1I [Acetriazoic acid],scaled lipid accumulation score,library stock concentration: 3.6 mM,0.001
same,scaled lipid accumulation score,[2],≤ -0.027
CSc1nc(-c2ccnc(NC(C)c3ccccc3)c2)c(-c2ccc(F)cc2)[nH]1 (stereo not given) [p38 MAP Kinase Inhibitor III],scaled lipid accumulation score,[1],≤ 0
CCCCCCCCCCCCCCCC(=O)OC(CC(=O)O)C[N+](C)(C)C (racemic) [Palmitoyl-DL-Carnitine chloride],scaled lipid accumulation score,[2],0.446
[O-]/[N+](=N\O[C@@H]1O[C@H](CO)[C@H](O)[C@H](O)[C@H]1O)N1CCCC1 [.beta.-Gal-NONOate],scaled lipid accumulation score,[3],≤ 0
CCCCC/C=C\C/C=C\CCCCCCCC(=O)O [Linoleic acid],scaled lipid accumulation score,[3],≤ -0.021
CCCCC/C=C\C/C=C\CCCCCCCC(=O)O [Linoleic Acid (peroxide free)],scaled lipid accumulation score,[3],0.024
CCCCC[C@H](O)/C=C/[C@H]1C(=O)C[C@H](O)[C@@H]1C/C=C\CCCC(=O)O [Prostaglandin  D2],scaled lipid accumulation score,[3],≤ -0.021
CCCCC[C@H](O)/C=C/[C@H]1C(=O)C[C@H](O)[C@@H]1C/C=C\CCCC(=O)O [Prostaglandin D2],scaled lipid accumulation score,[3],≤ 0
COc1cc2c(Oc3ccc(NC(=O)C4(C(=O)Nc5ccc(F)cc5)CC4)cc3F)ccnc2cc1OCCCN1CCOCC1 [listing 1 of 2 here],scaled lipid accumulation score,[4],0.524
same,scaled lipid accumulation score,[5],0.545
same,scaled lipid accumulation score,[6],0.834
same,scaled lipid accumulation score,[2],0.842 and 0.706
COc1cc2c(Oc3ccc(NC(=O)C4(C(=O)Nc5ccc(F)cc5)CC4)cc3F)ccnc2cc1OCCCN1CCOCC1 [listing 2 of 2 here],scaled lipid accumulation score,[1],1.09 (active)
COc1cc2nccc(Oc3ccc(NC(=O)C4(C(=O)Nc5ccc(F)cc5)CC4)cc3)c2cc1OC [Cabozantinib malate (XL184)],scaled lipid accumulation score,[1],0.354
same,scaled lipid accumulation score,[2],0.677
COc1cc2nccc(Oc3ccc(NC(=O)C4(C(=O)Nc5ccc(F)cc5)CC4)cc3)c2cc1OC,scaled lipid accumulation score,[4],0.011
same,scaled lipid accumulation score,[5],≤ -0.016
same,scaled lipid accumulation score,[6],0.189
same,scaled lipid accumulation score,[1],0.757
same,scaled lipid accumulation score,[2],0.459 and 0.491
O=C(NCCCNc1nc(Nc2cccc(NC(=O)N3CCCC3)c2)ncc1I)c1cccs1 [listing 1 of 4 here],scaled lipid accumulation score,[2],1.07 (active)
O=C(Nc1cccc(Nc2ncc(Br)c(NCCc3cnc[nH]3)n2)c1)N1CCCC1,scaled lipid accumulation score,[4],≤ 0
same,scaled lipid accumulation score,[5],≤ 0 and ≤ -0.005
same,scaled lipid accumulation score,[6],≤ 0 and ≤ -0.005
same,scaled lipid accumulation score,[1],≤ 0
same,scaled lipid accumulation score,[2],0.029 and 0.7
O=C(Nc1cccc(Nc2ncc(Br)c(NCCc3c[nH]cn3)n2)c1)N1CCCC1,scaled lipid accumulation score,[2],0.978 (active)
O=C(NCCCNc1nc(Nc2cccc(NC(=O)N3CCCC3)c2)ncc1I)c1cccs1 [listing 2 of 4 here],scaled lipid accumulation score,[2],0.937 (active)
O=C(NCCCNc1nc(Nc2cccc(NC(=O)N3CCCC3)c2)ncc1I)c1cccs1 [listing 3 of 4 here],scaled lipid accumulation score,[4],≤ -0.016
same,scaled lipid accumulation score,[5],≤ -0.016 and ≤ -0.005
same,scaled lipid accumulation score,[6],≤ -0.016 and 0.235
same,scaled lipid accumulation score,[1],0.048
NCCC(=O)NCCc1c[nH]cn1 [Carcinine],scaled lipid accumulation score,,0.074
O=C(NCCCNc1nc(Nc2cccc(NC(=O)N3CCCC3)c2)ncc1I)c1cccs1 [listing 4 of 4 here],scaled lipid accumulation score,[2],1.2 (active)
CC(=O)Oc1ccc2c(c1)CCC1C2CC[C@]2(C)C(=O)CCC12 (stereo not given in full) [Estrone acetate],scaled lipid accumulation score,[2],≤ 0
CCCCn1c(=O)c2c(ncn2CC(C)=O)n(CCCC)c1=O [Denbufylline],scaled lipid accumulation score,library stock concentration: 6.2 mM,≤ -0.006
CCCCc1nc2ccn(Cc3cccs3)c(=O)c2n1Cc1ccc(-c2ccccc2-c2nn[nH]n2)cc1,scaled lipid accumulation score,[2],≤ -0.006
Cc1cc(C(=O)O)sc1C(N)C(=O)O (stereo not given),scaled lipid accumulation score,[2],0.007
CCCn1c(=O)[nH]c(=O)c2[nH]cnc21 [3-n-Propylxanthine],scaled lipid accumulation score,[2],≤ 0
CCOC(=O)c1[nH]c2cc(Cl)ccc2c1C(C(=O)NC(C)(C)C)N(C=O)Cc1ccc(Cl)cc1 (stereo not given),scaled lipid accumulation score,[1],≤ -0.009
same,scaled lipid accumulation score,[2],0.547
Nc1nc(SCc2ccc([N+](=O)[O-])cc2)c2ncn([C@@H]3O[C@H](CO)[C@H](O)C3O)c2n1 (stereo partly drawn) [S-(4-Nitrobenzyl)-6-thioguanosine],scaled lipid accumulation score,[2],0.41
O=C(O)CCC/C=C\C[C@H]1[C@@H](O)CC(=O)[C@@H]1/C=C/[C@@H](O)CCc1ccccc1 [17-phenyl trinor Prostaglandin D2],scaled lipid accumulation score,[3],≤ 0
CNc1nc(-c2ccc3c(N)n[nH]c3c2)cc(N2C[C@@H](C(=O)NC3CCCCC3)CC[C@H]2C)n1,scaled lipid accumulation score,[4],≤ -0.016
same,scaled lipid accumulation score,[5],≤ -0.016
same,scaled lipid accumulation score,[6],≤ -0.016
same,scaled lipid accumulation score,[1],≤ 0
same,scaled lipid accumulation score,[2],0.741 and 0.773
CN(NC(=O)CC(=O)NN(C)C(=S)c1ccccc1)C(=S)c1ccccc1 [Elesclomol (STA-4783)],scaled lipid accumulation score,[1],≤ 0
same,scaled lipid accumulation score,[2],≤ 0
